Reference: PubChem BioAssay AID463173 (ICCB-Longwood Screening Facility, Harvard Medical School, 2010)
In all, about 52,000 compounds went through this assay and about 1,700 (3.3%) were called active. Rule as the data show it: active = survival mostly below about 52% (no sharp cut-off); inactive = mostly above about 56%. For the sample, actives were picked, then their nearest neighbours and some compounds at random.

Tested on: Wild type
Test: growth inhibition of S. aureus wild type versus tarO mutant, primary screen, teichoic acid synthesis inhibitors, RN4220, OD600 (AID 463173)
Settings: S. aureus RN4220 wild type/DeltatarO growth, OD600, 18 h, stronger effect = lower value, screened at 18.75 µg/mL (by protocol)

Compound	survival
CCCOCc1cc(CN2CCN(c3ccccc3OC)CC2)c(O)c2ncccc12	99% (inactive)
Cc1ccc(NC(=O)Cn2nc(C(F)(F)F)c3c2CCC3)cc1C	81% (inactive)
CCOc1ccc(OCC)c(S(=O)(=O)N2CCC(C)CC2)c1	102% (inactive)
COc1ccccc1NC(=O)c1sc2nc(C)c(C(=O)Nc3ccc(C)cc3C)c(-c3ccccc3Cl)c2c1N	139% (inactive)
O=C(NC1CCCC1)c1c[nH]c2ccc(S(=O)(=O)Nc3cccc(C(F)(F)F)c3)cc2c1=O	11% (active)
Cc1cccc(NC(=O)CSc2nc3c([nH]c4ccccc43)c(=O)n2-c2ccc(F)cc2)c1C	22% (inactive)
O=C(NCc1ccc(F)cc1)C(=O)NCC(c1ccco1)S(=O)(=O)c1cccs1 (stereo unspecified)	0% (active)
CCN1C(=O)c2ccccc2S(=O)(=O)c2ccc(C(=O)NCc3ccc(OC)cc3)cc21	97% (inactive)
Cc1ccc(S(=O)(=O)NCCc2cn3ccsc3n2)cc1	57% (inactive)
Cc1cccc(N2CCN(c3c4c(nc5nncn35)CCC4)CC2)c1C	84% (inactive)
CCOc1ccc(NC(=O)Cn2c(=O)oc3cc(S(=O)(=O)NC4CCCC4)ccc32)cc1	81% (inactive)
Cc1cc(C(=O)NCc2ccccc2C)c2c(C)nn(-c3cccc(F)c3)c2n1	76% (inactive)
CCC1CCCCN1C(=O)CSc1nc(-c2ccc(OC)cc2)cc(C(F)(F)F)n1 (stereo unspecified)	-6% (active)
CCc1ccc(NC(=O)CSc2nc3c([nH]c4ccccc43)c(=O)n2-c2ccc(C)cc2)cc1	159% (inactive)
Cc1cccc(S(=O)(=O)Nc2cccc(-c3ccc(N4CCCCC4)nn3)c2)c1	69% (inactive)
CCC(Sc1nc2ccccc2c2nc(CCc3c(C)n[nH]c3C)nn12)C(=O)Nc1ccccc1F (stereo unspecified)	91% (inactive)
CCOc1ccc(Nc2c(S(=O)(=O)c3ccccc3)cnc3ccc(CC)cc23)cc1	4% (active)
COc1cccc(Cn2cc(C(=O)c3ccccc3)c(=O)c3cc4c(cc32)OCO4)c1	84% (inactive)
COc1ccc(-n2c(=O)c3sc4ccccc4c3n(Cc3ccccc3C)c2=O)cc1OC	89% (inactive)
CCn1c(O)c(C=Nc2cccc(O)c2)sc1=S	115% (inactive)
NCC1OCCc2ccccc21 (stereo unspecified)	114% (inactive)
Cc1cc2ccccc2n1-c1ccc(C(=O)N2CCC(C(=O)NCc3ccccc3Cl)CC2)s1	60% (inactive)
CCOC(=O)CNC(=O)CSc1cn(CC(=O)N2CCCCCC2)c2ccccc12	99% (inactive)

Compound	survival
Oc1ccccc1-c1nc(/C=C/c2ccccc2)nn1-c1ccccc1	2% (active)
O=C(c1nc(-c2ccc(Cl)cc2)n2c1CCCCC2)N1CCN(c2ccc(F)cc2)CC1	70% (inactive)
COc1ccc(C2CC(=O)N(Cc3ccc(F)cc3)c3ccccc3S2)cc1 (stereo unspecified)	30% (inactive)
CCCCn1c(SCC(=O)N2CCCCCC2)nnc1-c1ccoc1C	98% (inactive)
Cc1ccc(Cl)cc1N1CCN(C(=O)c2ccc(NC(=O)c3nsc4ccccc34)cc2)CC1	1% (active)
COc1ccc(C2C=C(c3ccccc3)Nc3nc(NS(=O)(=O)c4ccc(Cl)cc4)nn32)cc1 (stereo unspecified)	0% (active)
CC(C)OCCCNC(=O)c1ccc(Cn2c(=O)c3cccn3c3cccnc32)cc1	111% (inactive)
Cc1c(C(=O)OC(C)C)sc(NC(=O)C2c3ccccc3Oc3ccccc32)c1C(=O)OC(C)C	87% (inactive)
Cc1ccc(Nc2nc(C(N)=O)c(NC(=O)c3ccccc3Br)s2)cc1	71% (inactive)
O=C(NCCc1ccccc1Cl)C1CCN(c2nc3ccccc3nc2C(F)(F)F)CC1	10% (active)
c1ccc(C(c2cccs2)c2c[nH]c3ccccc23)cc1 (stereo unspecified)	17% (inactive)
Cc1cccc(CS(=O)(=O)c2ncc(Cl)c(C(=O)Nc3nc4ccc(F)cc4s3)n2)c1	7% (active)
COC(=O)c1c(NC(=O)c2ccc(OC)cc2OC)sc2c1CCCCC2	56% (inactive)
CCC1CCCCN1C(=O)CSc1nc(-c2ccc(OC)c(OC)c2)cc(C(F)(F)F)n1 (stereo unspecified)	-15% (active)
CCN1CCC(N(Cc2cccc(OC)c2)C(=O)Nc2cccc(C(F)(F)F)c2)CC1	66% (inactive)
Cc1cc2nnc(SCc3ccc(F)cc3)n2c2ccccc12	-2% (active)
CCc1ccc(CNC(=O)c2ccc3c(c2)nc2n3CCOC2)cc1	111% (inactive)
COCCNc1c(-c2ccc(N)cc2)nc2ccc(C)cn12	101% (inactive)
CCc1ccc(-c2nc3c(c(SCc4ccccc4)n2)Cc2c(CO)cnc(C)c2O3)cc1	89% (inactive)
Cc1c(Cl)cccc1-n1ncc(C(=O)Nc2ccc(F)cc2F)c1C1CCN(C(=O)OC(C)(C)C)CC1	71% (inactive)
Cc1cccc(Nc2nc(-c3ccccc3)nc3ccccc23)c1	-1% (active)
CN(C(=O)CCc1nc(-c2ccccc2F)no1)c1ccc(Cl)cc1	68% (inactive)
O=S(=O)(c1ccc(Nc2ccc(-c3ccccc3)nn2)cc1)N1CCCC1	104% (inactive)

Compound	survival
O=C(Nc1cccc(C(=O)N2CCN(c3ccccc3F)CC2)c1)c1nsc2ccccc12	67% (inactive)
O=C(NCCc1ccccc1)c1ccc2c(c1)N(Cc1ccc(F)cc1)C(=O)CS2	88% (inactive)
COc1ccc(-c2cn3nc(N4CCC(C(=O)Nc5ccc(Cl)cc5C)CC4)sc3n2)cc1	78% (inactive)
CCOC(=O)CNc1cccc(Cl)c1	112% (inactive)
COc1ccc2c(c1)c1c(c(=O)n(-c3ccc(C)cc3)c(=O)n1CC(=O)Nc1cc(C)ccc1C)n2C	115% (inactive)
Cc1ccc(-c2cc3c(n2-c2ccc(C)cc2)CC(C)(C)CC3=O)cc1	69% (inactive)
Cc1cc(SCC(=O)Nc2nsc(-c3ccc(C(C)(C)C)cc3)n2)nc2ccccc12	7% (active)
Cc1ccc(C(C)C)c(OCC(=O)Nc2cccc(NC(=O)c3ccco3)c2)c1	12% (active)
Cc1ccc(NC(=O)N2CC3CCCN3c3ccccc32)cc1C (stereo unspecified)	-2% (active)
Cc1nnc(NC(=O)CSc2nccn2Cc2ccc(Cl)cc2)s1	118% (inactive)
COc1ccccc1CNC(=O)c1ccc2c(c1)N(Cc1cccc(C)c1)C(=O)c1ccccc1S2(=O)=O	90% (inactive)
COc1ccc(-c2nc(-c3ccccc3)c(-c3ccccc3)[nH]2)cc1Br	81% (inactive)
CCCCNc1nc2c(c(=O)n(Cc3ccccc3)c(=O)n2C)n1C	67% (inactive)
Cc1ccc(NC(=O)CN2C(=O)C(c3ccc(F)cc3)=NC2(C)C)c(C)c1	85% (inactive)
COc1ccccc1OCc1nc(-c2cccc(C)c2)no1	0% (active)
O=C(NCc1ccccc1Cl)c1ccc(CSCc2ccccc2Cl)o1	66% (inactive)
C/C=C/C(=O)N1CCCC(c2nc(-c3cccc(OC)c3)no2)C1 (stereo unspecified)	95% (inactive)
Cc1ccc(S(=O)(=O)NCCc2nnc3ccc(SCC(=O)Nc4c(C)cc(C)cc4C)nn23)cc1	86% (inactive)
Cc1cc(N2CCC(C)CC2)nc2ccc(NC(=O)/C=C/c3cccc(Cl)c3)cc12	69% (inactive)
COc1cccc(C(=O)N2c3ccc(C)cc3C(C)(c3ccccc3)CC2(C)C)c1 (stereo unspecified)	-2% (active)
O=C(Cn1c(=O)n(-c2ccc(F)cc2)c(=O)c2sc3ccccc3c21)NC1CCCCC1	91% (inactive)
Cc1ccc(Cn2c(C)c3cnn(CC(=O)N4CCN(c5cc(C)ccc5C)CC4)c(=O)c3c2C)cc1	65% (inactive)
Cc1ccc(NC(=O)Cn2c(=O)ccc3cc(S(=O)(=O)N4CCCC4)ccc32)cc1C	88% (inactive)

Compound	survival
N#CC(C#N)=C(N)/C(C#N)=C\c1ccc(-c2ccccc2)o1	129% (inactive)
O=C1CCSC2(C(=O)N(Cc3ccc(F)cc3)c3ccccc32)N1c1cccc(F)c1 (stereo unspecified)	74% (inactive)
CCN(C(=O)CSc1nnc(-c2cc(OC)c(OC)c(OC)c2)o1)c1ccccc1	87% (inactive)
CN1CCc2c(sc(NC(=O)CSc3ccccc3)c2-c2nc3ccccc3s2)C1	80% (inactive)
COc1cccc(CNC(=O)c2ccc3c(c2)N(Cc2ccc(F)cc2Cl)C(=O)c2ccccc2S3)c1	19% (inactive)
CCOc1cccc(CC(=O)N2CCc3c([nH]c4ccccc34)C2c2ccccc2)c1OCC (stereo unspecified)	81% (inactive)
Cc1ccc2cccc(NC(=O)COc3ccccc3Cl)c2n1	134% (inactive)
Cc1ccc(Cn2c(C(=O)O)c(CNC3CCCC3)c3ccc(C)cc32)cc1	83% (inactive)
Cc1cccc(-c2noc(-c3ccc(NCc4cccnc4)c([N+](=O)[O-])c3)n2)c1	81% (inactive)
CCOC(=O)C1CCN(c2cc(C)nc3c(-c4ccccc4OC)c(C)nn23)CC1	82% (inactive)
Cc1ccc(-c2onc(C)c2C)cc1S(=O)(=O)NCc1ccc(N(C)C)cc1	-4% (active)
CCOc1ccc(-c2c(C)nn3c(C)c(C(=O)NCCc4ccccc4)cnc23)cc1OCC	53% (inactive)
COc1ccc(-c2nc(SCC(=O)N3CCN(c4ccc(F)cc4)CC3)n[nH]2)cc1	85% (inactive)
Cc1nc2c(cnn2-c2ccccc2)c(=O)n1-c1ccccc1	126% (inactive)
CCCCC(=O)Nc1ccc(NC(=O)C2CC2)nc1	101% (inactive)
COc1ccc(NC(=O)NCCc2c(C)nn(C)c2C)c(OC)c1	57% (inactive)
COc1ccccc1N1CCN(C(=O)C2CCN(S(=O)(=O)Cc3ccccc3)CC2)CC1	84% (inactive)
COC(=O)c1ccc(Nc2ncnc3c2cnn3C)cc1	81% (inactive)
CCN1C(=O)C(O)(C(C)C(=O)c2ccccc2)c2ccccc21 (stereo unspecified)	111% (inactive)
COc1cccc(C2C(C(=O)Nc3ccccc3)=C(C)Nc3nc(-c4ccccc4)nn32)c1 (stereo unspecified)	76% (inactive)
CCN(CCCNC(=O)CN1N=C(c2ccc(OC)cc2)CCC1=O)c1cccc(C)c1	124% (inactive)
CCOC(=O)c1cnc2cc(C(F)(F)F)ccc2c1Nc1cc(C)ccc1OC	67% (inactive)
